Molecular target: ERCC8
Experiment: pooled miR-30 sensor sort-seq; sequence = guide strand
Conditions: shRNA
Further: reference of the scale not given here.

**Q.** For TCTAGTACCAACTGCTACCAAA, which sensor-assay potency score (higher = more potent) is on record?
**A.** The sensor-assay potency score (higher = more potent) was -1.28.

**Q.** How did the sensor-assay potency score (higher = more potent) turn out when TTCTTTCAACATCTCTGTCTTT was run?
**A.** The sensor-assay potency score (higher = more potent) was -0.331.

**Q.** How did the sensor-assay potency score (higher = more potent) turn out when TCTGTCTTTATTTAATTCCAGT was run?
**A.** The sensor-assay potency score (higher = more potent) was -1.2.

**Q.** For TCTTTCAACATCTCTGTCTTTA, which sensor-assay potency score (higher = more potent) is on record?
**A.** The sensor-assay potency score (higher = more potent) was 0.0508.

**Q.** Which sensor-assay potency score (higher = more potent) does the source give for TAGCTGTCAGGAATAGACCATA here?
**A.** The sensor-assay potency score (higher = more potent) was -0.945.

**Q.** How did the sensor-assay potency score (higher = more potent) turn out when TTACTCTACTGTCAGCACTTGC was run?
**A.** Its sensor-assay potency score (higher = more potent) is -0.793.

**Q.** With TCACACCATCTGAACCACCTGA as the sequence, how does the sensor-assay potency score (higher = more potent) read?
**A.** The sensor-assay potency score (higher = more potent) was 0.0366.

**Q.** TCTACTGTCAGCACTTGCTGTT was tested. Which sensor-assay potency score (higher = more potent) did it give?
**A.** Its sensor-assay potency score (higher = more potent) is 0.468.

**Q.** TAAACTATACAGAAGTCTGTTT was tested. Which sensor-assay potency score (higher = more potent) did it give?
**A.** The sensor-assay potency score (higher = more potent) was -0.703.

**Q.** How did the sensor-assay potency score (higher = more potent) turn out when ATTATCTGTACCAACAGTGAGG was run?
**A.** Its sensor-assay potency score (higher = more potent) is -0.965.

**Q.** Which sensor-assay potency score (higher = more potent) does the source give for TTCGATTATCTGTACCAACAGT here?
**A.** The sensor-assay potency score (higher = more potent) was -0.994.

**Q.** With TAACTTTCCCATTATGAGCAGT as the sequence, how does the sensor-assay potency score (higher = more potent) read?
**A.** The sensor-assay potency score (higher = more potent) was -0.724.

Molecular target: ERG
Experiment: as above
Conditions: shRNA

**Q.** How did the sensor-assay potency score (higher = more potent) turn out when TAAATCTGTGTTTCTAGCATGC was run?
**A.** The sensor-assay potency score (higher = more potent) was 0.0224.

**Q.** With TGGAAGTCGAACTTGTAGGCGT as the sequence, how does the sensor-assay potency score (higher = more potent) read?
**A.** The sensor-assay potency score (higher = more potent) was 0.335.

**Q.** How did the sensor-assay potency score (higher = more potent) turn out when TTCTAGCATGCATTAACCGTGG was run?
**A.** The sensor-assay potency score (higher = more potent) was -0.659.

**Q.** With TCATCTTGGAAGTCTGTCCATA as the sequence, how does the sensor-assay potency score (higher = more potent) read?
**A.** The sensor-assay potency score (higher = more potent) was -0.884.

**Q.** With TTACATTCCATTTTGATGGTGA as the sequence, how does the sensor-assay potency score (higher = more potent) read?
**A.** Its sensor-assay potency score (higher = more potent) is 0.928.

**Q.** TTCTTGTCATAGTAGTAACGGA was tested. Which sensor-assay potency score (higher = more potent) did it give?
**A.** Its sensor-assay potency score (higher = more potent) is -1.05.

**Q.** For TACATTTCTTAAGACCACTTTC, which sensor-assay potency score (higher = more potent) is on record?
**A.** Its sensor-assay potency score (higher = more potent) is -0.508.

**Q.** With TCTTGTCATAGTAGTAACGGAG as the sequence, how does the sensor-assay potency score (higher = more potent) read?
**A.** Its sensor-assay potency score (higher = more potent) is -1.01.

**Q.** For TTCTTTGGCACTTTGTCCTTAA, which sensor-assay potency score (higher = more potent) is on record?
**A.** The sensor-assay potency score (higher = more potent) was -0.383.

**Q.** With TTTCTAGCATGCATTAACCGTG as the sequence, how does the sensor-assay potency score (higher = more potent) read?
**A.** The sensor-assay potency score (higher = more potent) was -0.322.

**Q.** TTATCGTAGTTCATGTTGGGTT was tested. Which sensor-assay potency score (higher = more potent) did it give?
**A.** Its sensor-assay potency score (higher = more potent) is -0.512.

**Q.** With TAACAAGATGTTGACGTCTGGA as the sequence, how does the sensor-assay potency score (higher = more potent) read?
**A.** Its sensor-assay potency score (higher = more potent) is 0.51.

**Q.** For TTGAGACAGCCAATCCTGCTGA, which sensor-assay potency score (higher = more potent) is on record?
**A.** The sensor-assay potency score (higher = more potent) was 0.276.

**Q.** With TAAGACTTCATGCTTCTACATA as the sequence, how does the sensor-assay potency score (higher = more potent) read?
**A.** Its sensor-assay potency score (higher = more potent) is -1.33.

**Q.** With TATTCGTGACATTTTTAGCATC as the sequence, how does the sensor-assay potency score (higher = more potent) read?
**A.** Its sensor-assay potency score (higher = more potent) is -1.17.

**Q.** For TAAGACTTCAGTAACTCCCTCC, which sensor-assay potency score (higher = more potent) is on record?
**A.** The sensor-assay potency score (higher = more potent) was 0.34.

**Q.** TTTTGATTCATGTTCTCCGATA was tested. Which sensor-assay potency score (higher = more potent) did it give?
**A.** The sensor-assay potency score (higher = more potent) was -0.485.

**Q.** Which sensor-assay potency score (higher = more potent) does the source give for TTCTGTAGTAAGACTTCAGTAA here?
**A.** The sensor-assay potency score (higher = more potent) was 0.212.

**Q.** TTTCTTTGGCACTTTGTCCTTA was tested. Which sensor-assay potency score (higher = more potent) did it give?
**A.** Its sensor-assay potency score (higher = more potent) is 0.442.

**Q.** For TAGCATGCATTAACCGTGGAGA, which sensor-assay potency score (higher = more potent) is on record?
**A.** The sensor-assay potency score (higher = more potent) was -0.638.

**Q.** TGCTTCTACATACACTGTCTTT was tested. Which sensor-assay potency score (higher = more potent) did it give?
**A.** The sensor-assay potency score (higher = more potent) was -1.13.

**Q.** Which sensor-assay potency score (higher = more potent) does the source give for TTCTCCTCCATGTAGCTGCCGT here?
**A.** Its sensor-assay potency score (higher = more potent) is -0.46.

**Q.** TATTGCTTTAGTTTCATCCCAG was tested. Which sensor-assay potency score (higher = more potent) did it give?
**A.** The sensor-assay potency score (higher = more potent) was -0.25.

**Q.** TAAAATGGCATTATAAACGGTA was tested. Which sensor-assay potency score (higher = more potent) did it give?
**A.** The sensor-assay potency score (higher = more potent) was -0.0295.

Molecular target: ERICH1
Experiment: as above
Conditions: shRNA

**Q.** How did the sensor-assay potency score (higher = more potent) turn out when TATTGTGGTGCCATCTGTGTGC was run?
**A.** Its sensor-assay potency score (higher = more potent) is 0.019.

**Q.** TTTATTTTTGCTTATTGTGGTG was tested. Which sensor-assay potency score (higher = more potent) did it give?
**A.** The sensor-assay potency score (higher = more potent) was -0.386.

**Q.** How did the sensor-assay potency score (higher = more potent) turn out when TCTCTCAGTATCTTGCAGGAGC was run?
**A.** The sensor-assay potency score (higher = more potent) was -0.55.

**Q.** How did the sensor-assay potency score (higher = more potent) turn out when AATTGTATCATCTTCCTCGCTG was run?
**A.** The sensor-assay potency score (higher = more potent) was 0.524.
